Screening data: PubChem, National Center for Advancing Translational Sciences (NCATS)
Sampled rows, rich in hits. Any-hit rate of the full collection: about 7.5%.
SMN2 splice enh: enhancers of SMN2 splice variant expression; HEK293 SMN2-luciferase splicing reporter, luminescence, 30-36 h; Potency, µM (doses to about 46.1 µM), for inactives: top-dose activity change, positive = activation, hits mostly activators; 210,000 compounds, 2.8% hits; AID 1458; also: % of control where 0% means no effect; nearly all actives have a fitted effect of over 55% in size
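qHTS luciferase splicing reporter: luminescence rises when SMN2 exon 7 is included in transfected HEK293 cells. Compound exposure lasted 30-36 h at 37C, with 4.5 mM final sodium butyrate as control, followed by a ONE-Glo read.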
Rab9 prom act: activates the Rab9 promoter | Huh7 Rab9 promoter-luciferase reporter, luminescence, 24 h | Potency, µM (top dose mostly 9.22 µM), for inactives: top-dose activation, negative = inhibition, hits mostly activators | 320,000 compounds, 2.8% hits; also: % of control where 0% means no effect; nearly all actives have a fitted effect of over 60% in size
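Luminescence read-out: Huh7 cells stably expressing Rab9-luciferase, treated 24 h with compound at 37 °C, then lysed with luciferase reagent for 10 min at ambient before reading.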
ELG1 genotox: genotoxicity induction in ELG1-luciferase HEK293T cells; HEK293T ELG1-luciferase reporter, luminescence, 16 h; AID 504466; Potency, µM (series often up to 46 µM), for inactives: at the top dose activity change, positive = activation, actives largely listed as activators; 330,000 compounds, 1.3% hits; also: % of control where 0% means no effect; nearly all actives have a fitted effect of over 60% in size
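Step 1: seed 2,000 HEK293T ELG1-luciferase cells per well. Step 2: add compound or DMSO, incubate 16 hr at 37 °C. Step 3: ONE-Glo, 30 min at room temperature, read luminescence.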
FLuc counter: firefly luciferase modulation, counter-screen for miR-21 project; P08659; purified FLuc, Km substrates, luminescence inhibition; 360,000 compounds, 6.9% hits; Potency, µM (doses to about 57.5 µM), for the others: at the highest dose activity change, negative = inhibition, hits mostly inhibitors; AID 588342;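 also: plate controls were vehicle for no effect and reference inhibitor for full effect; nearly all actives have a fitted effect of over 55% in size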
Target sequence (P08659 whole entry, looked up): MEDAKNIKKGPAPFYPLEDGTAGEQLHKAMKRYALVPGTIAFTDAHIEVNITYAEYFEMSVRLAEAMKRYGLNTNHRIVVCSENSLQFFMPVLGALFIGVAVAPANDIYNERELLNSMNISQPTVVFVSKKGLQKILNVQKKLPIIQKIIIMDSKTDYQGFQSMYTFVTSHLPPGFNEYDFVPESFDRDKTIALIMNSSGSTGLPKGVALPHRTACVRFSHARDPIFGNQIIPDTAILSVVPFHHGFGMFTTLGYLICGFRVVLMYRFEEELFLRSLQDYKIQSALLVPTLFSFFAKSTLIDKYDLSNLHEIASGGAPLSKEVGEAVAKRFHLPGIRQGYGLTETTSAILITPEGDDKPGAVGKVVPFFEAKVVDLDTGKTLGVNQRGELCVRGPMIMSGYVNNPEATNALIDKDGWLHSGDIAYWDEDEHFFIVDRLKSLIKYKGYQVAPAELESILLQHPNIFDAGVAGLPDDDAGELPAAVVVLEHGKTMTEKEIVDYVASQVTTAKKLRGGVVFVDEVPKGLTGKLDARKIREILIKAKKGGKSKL
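Biochemical qHTS of compounds, final roughly 60 µM downward over six points, against 10 nM purified firefly luciferase using Km concentrations of substrates (10 uM D-luciferin, 10 uM ATP) in Tris acetate pH 7.5 buffer; luminescence output.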
NPC1 prom act: activators of NPC1 promoter; 320,000 compounds, 2.4% hits; AID 485313; Potency, µM (series often up to 9.22 µM), without a hit: top-dose activation, most hits filed as activators; Huh7 NPC1 promoter luciferase reporter, 24 h; also: % of control where 0% means no effect; nearly all actives have a fitted effect of over 60% in size
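Cells: Huh7 expressing luciferase under the NPC1 promoter, 1500/well. Seeded 2 h, compound added, incubated 24 h at 37 °C. Luciferase reagent, 10 min ambient, then luminescence.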
Active calls of the source: *; [ ] = dose if it differs, or a comment. Calls follow the shape of the dose curve; as a rule, active = well fitted curve in the direction sought with a large enough effect; inconclusive = small, poorly fitted or top-dose-only effect, or another doubt; inactive = no such curve, though single readings can be large; an effect the other way counts as inactive or inconclusive. Potency is read from the fitted curve at half-maximal effect.

Results for CC(=O)c1c(C)[nH]c(C(=O)OCC(=O)Nc2nnc(-c3ccccc3)o2)c1C ?
Rab9 prom act: -7%; ELG1 genotox: -2%; FLuc counter: 21µM*; NPC1 prom act: -3%

What do the screens show for `CCCCCCc1cc2cc(-c3cn4c(n3)sc3cc(OC)ccc34)c(=O)oc2cc1O`?
FLuc counter: 0%

What do the screens show for `O=C(CCN1C(=O)C2C3C=CC(C3)C2C1=O)N1CCCCC1` (configuration not stated)?
SMN2 splice enh: 16%; Rab9 prom act: -5%; ELG1 genotox: 1%; FLuc counter: 0%; NPC1 prom act: -2%

What do the screens show for `Cc1sc(N/N=C/c2ccco2)nc1-c1ccccc1`?
SMN2 splice enh: -30%; Rab9 prom act: 30%; ELG1 genotox: inconclusive; FLuc counter: 9.5µM*; NPC1 prom act: 16%

Results for c1ccc(-c2noc(C3CCC3)n2)nc1 ?
Rab9 prom act: 27%; ELG1 genotox: 10%; FLuc counter: -19%; NPC1 prom act: 22%

What do the screens show for `Cc1ccsc1/C=N/Nc1ccc(C(=O)O)cc1`?
Rab9 prom act: inconclusive; ELG1 genotox: inconclusive; FLuc counter: 0.27µM*; NPC1 prom act: inconclusive

Results for CCCOc1c(OC)cc(Cl)cc1C1NC(=O)NC(C)=C1C(=O)NCc1ccccc1 (configuration not stated) ?
SMN2 splice enh: 21%; Rab9 prom act: 9%; ELG1 genotox: 1%; FLuc counter: 0%; NPC1 prom act: -1%

What do the screens show for `O=C(c1ccc2c3c(cccc13)CC2)N1CCOCC1`?
SMN2 splice enh: 4%; Rab9 prom act: -5%; ELG1 genotox: 1%; FLuc counter: 0%; NPC1 prom act: -2%

How did COc1ccc(/C=N/NC2=NCCCCC2)c(OC)c1 do in these assays?
SMN2 splice enh: inconclusive; Rab9 prom act: 9%; ELG1 genotox: 3%; FLuc counter: 17µM*; NPC1 prom act: 8%

What do the screens show for `COc1ccc(C(=O)/C=C(\C)Nc2ccc3c(c2)OCO3)cc1`?
SMN2 splice enh: inconclusive; Rab9 prom act: 2.2µM*; ELG1 genotox: inconclusive; FLuc counter: 4.8µM*; NPC1 prom act: 3.2µM*

What do the screens show for `CCCOc1ccc(C(=O)Nc2ccc(CN3CCOCC3)cc2)cc1`?
Rab9 prom act: -1%; ELG1 genotox: 1%; FLuc counter: 13µM*; NPC1 prom act: 8%

Results for COc1ccc(/C=N/Nc2nncc3ccccc23)cc1 ?
SMN2 splice enh: 0.71µM*; Rab9 prom act: 0.2µM*; ELG1 genotox: 0.26µM*; FLuc counter: 0.17µM*; NPC1 prom act: 0.28µM*

Results for COc1cc(-c2nc(-c3ccc4c(c3)-c3ccccc3S4(=O)=O)c(-c3ccccc3)[nH]2)cc(OC)c1O ?
SMN2 splice enh: 13%; Rab9 prom act: 1%; ELG1 genotox: -12%; FLuc counter: 6.7µM*; NPC1 prom act: 7%

How did Cc1ccn2c(c1)nc(=S)n2C(=O)c1ccccc1 do in these assays?
SMN2 splice enh: 0.5µM*; Rab9 prom act: 0.25µM*; ELG1 genotox: inconclusive; FLuc counter: 0.13µM*; NPC1 prom act: 0.4µM*

How did CC(C)NC(=O)CSc1nc2ccccc2nc1N1CCCCC1 do in these assays?
SMN2 splice enh: -2%; FLuc counter: -18%

How did COc1cccc(-n2c(C)c3c(OC)cccc(=O)c3c2C)c1 do in these assays?
Rab9 prom act: 10%; ELG1 genotox: 0%; FLuc counter: inconclusive; NPC1 prom act: 0%

What do the screens show for `Cc1cccc(C(=O)Nc2nnc(S(=O)(=O)N3CCCc4ccccc43)s2)c1`?
FLuc counter: -7%

Results for Cc1ccc(C(=O)NCCSC(C)(C)C)cc1 ?
SMN2 splice enh: 10µM*; Rab9 prom act: 0.56µM*; ELG1 genotox: 1.8µM*; FLuc counter: inconclusive; NPC1 prom act: 0.5µM*

What do the screens show for `CN(C)CCCNc1cc(C(C)(C)C)nc2c(-c3ccc(Cl)cc3)cnn12`?
Rab9 prom act: -2%; ELG1 genotox: 8%; FLuc counter: inconclusive; NPC1 prom act: 0%

Results for CCOc1ccc(/C=N/NC(=O)c2cc3c(OC)cc(OC)cc3[nH]2)cc1OC ?
Rab9 prom act: -2%; ELG1 genotox: -9%; FLuc counter: 15µM*; NPC1 prom act: -2%
